High-throughput results deposited in PubChem by Pan Lab, Icahn School of Medicine at Mount Sinai.
The full list was thinned out, with hits kept by preference.
ROC1-CUL1 inh: blocks human RBX1-Cullin-1 di-ubiquitin formation. AID 1347404. 140,000 compounds, 0.6% hits. P62877+Q13616. in vitro K48 di-Ub FRET, acceptor:donor ratio, 45 min. inhibition, % at 10 µM; in the data active = inhibition above about 25%
Target sequence (P62877 whole entry, looked up): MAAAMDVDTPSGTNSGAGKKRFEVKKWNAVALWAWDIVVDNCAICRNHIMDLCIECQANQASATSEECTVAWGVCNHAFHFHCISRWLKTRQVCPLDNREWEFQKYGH
Target sequence (Q13616 whole entry, looked up): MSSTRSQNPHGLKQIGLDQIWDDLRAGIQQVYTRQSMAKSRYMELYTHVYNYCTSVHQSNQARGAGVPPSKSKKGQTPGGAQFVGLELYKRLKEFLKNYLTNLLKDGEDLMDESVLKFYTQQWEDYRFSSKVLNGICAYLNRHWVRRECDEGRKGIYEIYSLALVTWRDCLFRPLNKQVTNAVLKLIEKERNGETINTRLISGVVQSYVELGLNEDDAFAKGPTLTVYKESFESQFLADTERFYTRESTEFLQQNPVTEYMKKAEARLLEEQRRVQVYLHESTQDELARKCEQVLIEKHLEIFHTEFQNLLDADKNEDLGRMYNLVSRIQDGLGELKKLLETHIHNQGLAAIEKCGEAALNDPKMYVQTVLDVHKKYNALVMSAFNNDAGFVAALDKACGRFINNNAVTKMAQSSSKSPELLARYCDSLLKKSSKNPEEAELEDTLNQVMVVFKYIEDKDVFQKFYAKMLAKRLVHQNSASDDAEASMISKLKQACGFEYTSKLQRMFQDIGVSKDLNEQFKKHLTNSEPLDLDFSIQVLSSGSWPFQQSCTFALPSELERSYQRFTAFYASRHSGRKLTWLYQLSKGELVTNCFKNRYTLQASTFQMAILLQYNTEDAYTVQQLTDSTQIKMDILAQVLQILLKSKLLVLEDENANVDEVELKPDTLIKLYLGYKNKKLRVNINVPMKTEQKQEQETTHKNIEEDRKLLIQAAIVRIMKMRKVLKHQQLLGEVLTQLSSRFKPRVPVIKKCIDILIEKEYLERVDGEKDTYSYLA
Numbers without * were called inactive.

SMILES	ROC1-CUL1 inh
CCN1CC=C2C(C#N)C(=N)C(C#N)(C#N)C(c3cccc(F)c3)C2C1 (stereo not drawn)	47*
COC(=O)c1ccc(C2Nc3ccccc3-c3nnc(SCc4ccc(C)cc4)nc3O2)cc1 (stereo not drawn)	-3
Cc1c(-c2ccc(O)c(O)c2)oc2ccccc2c1=O	93*
Nc1ccc(Br)c2cccnc12	62*
O=C(c1ccccc1)c1coc2cc(Br)c(O)c(Br)c12	15
CCOC(=O)c1[nH]c2ccc(C)cc2c1NC(=O)OC	4
CSc1cccc(NC(=O)c2cccc(NS(C)(=O)=O)c2C)c1	-4
Cc1nc2nc(C)c(Cc3ccc(C(C)C)cc3)c(=O)n2[nH]1	2
O=[N+]([O-])c1ccc2[nH]c(O)c(N=Nc3ccccc3[N+](=O)[O-])c2c1	1
Cc1ccccc1NC(=O)CN1C(=O)S/C(=C\c2cccn2-c2cccc(C(=O)O)c2)C1=O	51*
O=C(Cn1ncc2ccccc2c1=O)N1CCCC(CN2CCOCC2)C1 (stereo not drawn)	5
O=C1NN(c2cccc(F)c2)C(=O)/C1=C\c1ccccc1	-2
COc1cc(/C=C2/SC(=O)N(Cc3ccc(F)cc3)C2=O)cc(I)c1OCC(=O)O	98*
CCOc1ccc(N2C(=O)/C(=C/c3cccn3-c3cccc(C(=O)O)c3)C(=O)NC2=S)cc1	19
COC(=O)C1C(C)=NC(=S)NC1c1ccc(F)c(Br)c1 (stereo not drawn)	2
Cc1cn2c3c(=O)[nH]c(=O)n(C)c3nc2n1C(C)c1ccccc1 (stereo not drawn)	3
Oc1ccccc1CN(Cc1cccnc1)CC1CCCN(C2CCCCC2)C1 (stereo not drawn)	3
O=C(CN1C(=O)c2cccc3cccc1c23)Nc1ccc2c(c1)OCO2	1
CCN(CC)CC(O)COc1ccc(CNC2CCCCC2)cc1OC (stereo not drawn)	0
CCc1ccccc1N(C)C(=O)N=C1CN(CC(C)C)C(=O)c2ccccc21	-10
COc1cc(/C=C(\C#N)c2nc3ccc(C)cc3[nH]2)ccc1OCc1ccccc1	1
COc1ccccc1C(C)N(C)C(=O)c1cn(Cc2ccc(Cl)cc2)nn1 (stereo not drawn)	1
C=CCOc1ccc(Br)cc1/C=C1/SC(=O)NC1=O	-11
O=C(Cc1ccc(Br)cc1)N1CCC2(CC1)OCCO2	2
COc1ccc(/C=C2/C(=O)NN(c3ccc(Br)cc3)C2=O)cc1	7
SMILES	ROC1-CUL1 inh
C=CCN1C(=O)/C(=C2/Sc3ccccc3N2CC)SC1=Nc1ccc([N+](=O)[O-])cc1	2
O=c1/c(=C\c2cc(Cl)ccc2O)sc2n1C(c1ccccc1)C1=C(N=2)c2ccccc2CC1 (stereo not drawn)	-5
Cc1cccc(OCC(=O)NNC(=O)CCCCC(=O)NNC(=O)COc2cccc(C)c2)c1	2
Cc1ccc2c(c1)CN(CC(=O)NC1CCCC1)CC(c1ccsc1)O2 (stereo not drawn)	5
O=C1S/C(=C\c2ccccc2C(F)(F)F)C(=O)N1c1ccc(Cl)cc1	11
CC(=O)c1ccc(C(=O)N2CCC3(CCCN(Cc4ccc(F)cc4)C3)C2)s1 (stereo not drawn)	1
CC1=CC(C)=C2C=CC(=O)C(=O)C2O1 (stereo not drawn)	99*
CCc1ccc(N2C(=O)/C(=C/c3cccn3-c3ccccc3)C(=O)NC2=S)cc1	8
CCc1ccc(/C=C2\C(=O)NN(c3ccc(I)cc3)C2=O)cc1	17
N#Cc1cc2sccc2nc1N	-13
O=C(O)c1ccc(/C=c2/sc3n(c2=O)C(c2cccs2)C2=C(N=3)c3ccccc3CC2)cc1 (stereo not drawn)	56*
C=CCOc1c(Br)cc(CNC(C)(C)C)cc1OCC	66*
O=C1NN(c2ccc(Cl)c(Cl)c2)C(=O)/C1=C\c1ccc(-c2ccc(Br)cc2C(=O)O)o1	71*
COCC(=O)N1CCc2onc(-c3ccc(F)c(F)c3)c2C1	-7
COc1ccc2c(c1)CCc1sc(NC(=O)c3ccc(Cl)cc3)nc1-2	11
CCN1CC=C2C(C#N)C(=N)C(C#N)(C#N)[C@H](c3ccc4c(c3)OCO4)[C@H]2C1 (stereo partly drawn)	-5
O=S(=O)(NCc1ccc2c(c1)OCO2)c1cccc(F)c1	3
CC1(C)OC(=O)C(C=NCc2ccccc2)C(=O)O1	-1
CCN=C1CC=CC=C(C(=O)/C=C/c2ccc(C#N)cc2)C1=O	-2
CCC(C)Oc1ccc(/C=C2\C(=O)N(c3ccccc3)N=C2C)cc1Br (stereo not drawn)	19
COc1ccc(/C=C2\CCC/C(=C\c3ccc(OC)c(OC)c3)C2=O)cc1OC	-4
N#Cc1ccccc1CN1C(=O)S/C(=C/c2ccc(-c3ccc(Cl)c(C(=O)O)c3)o2)C1=O	42*
CCC(CC)C(=O)N1CCN(S(=O)(=O)c2ccccc2)CC1	-2
COc1cc(Br)c(Br)c(C=Nc2ccc(NC(=O)c3ccccc3Br)cc2)c1O	15
CC1(C)CC(=O)C(C(c2ccccc2OC(=O)c2ccccc2)C2C(=O)CC(C)(C)CC2=O)C(=O)C1	-11
SMILES	ROC1-CUL1 inh
OCCN1c2ccccc2CCc2ccccc21	-2
COc1cc(/C=C2\C(=O)NN(c3ccccc3)C2=O)cc(Cl)c1OCCCOc1ccc(C)cc1	92*
O=C1NN(c2cccc(F)c2)C(=O)/C1=C\c1ccc(-c2ccc(C(=O)O)cc2)o1	6
CCc1c(OC(C)=O)c2ccccc2n(C)c1=O	8
COC(=O)c1ccccc1-c1ccc(/C=C2\C(=O)NN(c3ccc(Br)cc3)C2=O)o1	11
COc1ccc(CNC(=O)N=C2CN(CC(C)C)C(=O)c3ccccc32)c(OC)c1	28*
COc1cc(C)ccc1OCc1cc(C(=O)N(C)Cc2nonc2C)no1	3
CCOC(=O)c1c2c(n(CC(=O)c3ccc(Br)cc3)c1C)C(=O)C(=O)c1ccccc1-2	-3
O=C1OC(c2ccccc2Cl)=N/C1=C\c1ccc(-c2ccc(S(=O)(=O)Nc3nccs3)cc2)o1	19
CCOc1ccccc1N1C(=O)c2ccc(C(=O)Nc3ccc(Br)cc3C(=O)O)cc2C1=O	-3
Cc1[nH][nH]c(=O)c1C(c1c(C)[nH][nH]c1=O)c1cn(Cc2cccc3ccccc23)c2ccccc12	39*
C=CCOc1c(Br)cc(CNc2ccc(C(=O)O)cc2)cc1OCC	9
O=C(Cn1cccn1)NC1CCCN(CC2CCCCC2)C1 (stereo not drawn)	3
C/C=C/c1nc(SC)c(C#N)c(=O)[nH]1	62*
O=c1oc2c(cc(NS(=O)(=O)c3ccc(Br)cc3)c3ccccc32)s1	2
CCCCCCCCCCCCCCCC[n+]1ccc(/C=C/c2ccc(N(C)C)cc2)cc1	29*
Cc1cccc(C(=O)N2CCC(N3CCCC(C(=O)NC4CC4)C3)CC2)c1 (stereo not drawn)	11
CCOc1cc(C(c2c(C)[nH][nH]c2=O)c2c(C)[nH][nH]c2=O)cc(I)c1OC	-8
CCOC(=O)COc1c(Cl)cc(/C=C2/C(=O)NC(=S)N(c3ccc(F)cc3)C2=O)cc1OC	5
CCOc1c(Br)cc(/C=C2\SC(=S)N(CC(=O)O)C2=O)cc1Br	4
COc1ccc(CSc2nc(N)c3c4c(sc3n2)COC(C)(C)C4)cc1	4
CCc1ccccc1-n1c(C)cc(/C=C2\C(=O)NC(=O)N(c3cccc(C)c3)C2=O)c1C	7
